Assay results: PubChem BioAssay (NCI)
Compounds without any hit were thinned out: in the full panel of roughly 83,000, 20% have a hit.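 The test compound was applied at a single concentration to cells in 96-well plates for 48 hours, and percent growth was recorded.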 A number with no mark means an inactive call. Active and inactive are the calls of the source. How the source made its calls: active means growth percent below 10; inactive means the rest.

These compounds were tested on CCRF-CEM leukemia (assay: NCI-60 one-dose screen, 48 h (100 = growth as untreated, 0 = no growth, -100 = all killed)). Conditions: 10 µM unless noted.

Row | SMILES | growth
1 | CC(C)=CCC[C@](C)(O)[C@H]1CC[C@]2(C)[C@@H]1CC[C@@H]1[C@@]3(C)CC[C@H](N)C(C)(C)[C@@H]3CC[C@]12C | 0.154% (active)
2 | Cc1cc2nc(C(Cl)Cl)nc(-c3ccc(S(=O)(=O)N(C)C)cc3)n2n1 | 40.8%
3 | CCCCCCNC(=O)Oc1ccc(/C(=C(/C)c2ccc(OC)cc2)c2ccc(OCCN3CCCCCC3)cc2)cc1 | 12.4%
4 | Cc1nc(/N=C(N)/N=C(\N)c2cccc(Br)c2)sc1C | 34%
5 | O=c1nc(Nc2ccc([N+](=O)[O-])cc2O)sc2ccccc12 | 16.6%
6 | C#CCOc1ccc(-c2csc(NC(=O)C=C)n2)cc1NS(=O)(=O)c1cccc2c(N(C)C)cccc12 | 3.87% (active)
7 | COc1ccc(C2CC(c3cccc(OCCCCOc4cccc(C5=NOC(c6ccc(OC)cc6)C5)c4)c3)=NO2)cc1 (stereo not drawn) | 72.8%
8 | Cc1ccc(OCc2occc2C(=O)N2CCOCC2)cc1 | 94.5%
9 | O=S(=O)(NCCCNc1nccc(-c2[nH]c(-c3ccccc3)nc2-c2ccc(F)c(O)c2)n1)c1cccc2ccccc12 | 17%
10 | CCc1cc(OC(=O)N2CCC(N3CCCCC3)CC2)ccc1Nc1cc(-c2ccc(-n3cccn3)cc2)[nH]n1 | 7.95% (active)
11 | O=C(COc1ccc(/C=C2\C(=O)Nc3ccc(F)cc32)cc1)Nc1ccccc1 | 96.9%
12 | CC1=C(C)C(=O)C(Nc2cccc(C(=O)OC(C)(C)C)c2)=CC1=O | 78.8%
13 | Cn1cc(-c2nnc(N)nc2-c2c[nH]c3ccc(F)cc23)c2cc(Br)ccc21 | -4.24% (active)
